Experimental findings from PubChem BioAssay (EPA / NIEHS) are described below.

For orientation: AC50 means the concentration giving half of the maximal activity seen.

Holding throughout (conditions): mRNA level, 48 h; actives raise or lower the signal
Read-out in test [1]: Bcl-2 (BID) gene, BID (gene 637)
Briefly: LTEA_HepaRG_BID: Life Technologies and Expression Analysis (LTEA) Assay for Bcl-2 (BID) gene using HepaRG (AID 2283476). A digest of the protocol: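 Transcript levels of BID, measured by qRT-PCR and normalized to three housekeeping genes, were fitted bidirectionally against DMSO controls. Cells were HepaRG, dosed 48 h at up to 100 uM.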

Read-out in another test: Caspase-3 (Homo sapiens) (UniProt P42574)
As to the kind of experiment: LTEA_HepaRG_CASP3: Life Technologies and Expression Analysis (LTEA) Assay for cysteine-aspartic acid protease (CASP3) using HepaRG (AID 2283477). A digest of the protocol: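 HepaRG, 48 h exposure, 8 conc. (top 100 uM, half-log steps, duplicate), 0.5% DMSO vehicle; qRT-PCR of CASP3 transcript, housekeeping-normalised (ACTB/GAPDH/POLR2A); bidirectional curve fit vs DMSO baseline.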

Read-out in test [2]: Cytochrome P450 (CYP24A1), CYP24A1 (gene 1591)
As to the kind of experiment: LTEA_HepaRG_CYP24A1: Life Technologies and Expression Analysis (LTEA) Assay for Cytochrome P450 (CYP24A1) using HepaRG (AID 2283478). The procedure, abridged: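 qRT-PCR read-out: CYP24A1 transcript levels normalized to three housekeeping genes, bidirectional curve fits against 0.5% DMSO baseline. Human HepaRG cells treated 48 h with chemicals at eight concentrations from 100 uM in half-log steps.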

Read-out in test [3]: cysteine-aspartic acid protease (CASP8), CASP8 (gene 841)
Briefly: LTEA_HepaRG_CASP8: Life Technologies and Expression Analysis (LTEA) Assay for cysteine-aspartic acid protease (CASP8) using HepaRG (AID 2283480). A digest of the protocol:
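Differentiated HepaRG cells in serum-free induction medium, 48 h exposure, eight-point half-log series from 100 uM in 0.5% DMSO, duplicates. CASP8 mRNA by qRT-PCR, normalized to ACTB, GAPDH, POLR2A; bidirectional fit versus DMSO.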

Read-out in test [4]: Cytochrome P450 (CYP2B6), CYP2B6 (gene 1555)
Briefly: LTEA_HepaRG_CYP2B6: Life Technologies and Expression Analysis (LTEA) Assay for Cytochrome P450 (CYP2B6) using HepaRG (AID 2283481). A digest of the protocol:
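Read-out is CYP2B6 mRNA by TaqMan qRT-PCR, normalized to three housekeeping genes and fitted bidirectionally against 0.5% DMSO baseline. Human HepaRG cells received test chemicals for 48 h, top concentration 100 uM, half-log dilutions.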

Read-out in test [5]: Cytochrome P450 2C19 (Homo sapiens) (UniProt P33261)
As to the kind of experiment: LTEA_HepaRG_CYP2C19: Life Technologies and Expression Analysis (LTEA) Assay for CYP2C19 using HepaRG (AID 2283482). A digest of the protocol:
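HepaRG, 48 h chemical exposure, 8-pt half-log series from 100 uM in 0.5% DMSO, duplicates. Readout: CYP2C19 mRNA by TaqMan qRT-PCR, housekeeping-normalized. Bidirectional fit vs DMSO baseline; phenobarbital 1mM as induction control.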

Read-out in another test: CYP2C8 (gene 1558)
Briefly: LTEA_HepaRG_CYP2C8: Life Technologies and Expression Analysis (LTEA) Assay for CYP2C8 using HepaRG (AID 2283483). The procedure, abridged:
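Differentiated HepaRG cells in serum-free induction medium exposed 48 h in duplicate to 8 half-log concentrations from 100 uM in 0.5% DMSO. CYP2C8 mRNA by qRT-PCR normalized to ACTB, GAPDH, POLR2A; bidirectional fit versus DMSO.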

Read-out in the next test: CYP2C9 (gene 1559)
As to the kind of experiment: LTEA_HepaRG_CYP2C9: Life Technologies and Expression Analysis (LTEA) Assay for CYP2C9 using HepaRG (AID 2283484). A digest of the protocol: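 Differentiated human HepaRG cells in serum-free induction medium were exposed 48 h to chemicals in 8-point half-log series from 100 uM (0.5% DMSO), in duplicate. CYP2C9 mRNA was measured by qRT-PCR, normalized to ACTB/GAPDH/POLR2A, with bidirectional fitting versus DMSO.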

Read-out in a further test: CYP2E1 (gene 1571)
Briefly: LTEA_HepaRG_CYP2E1: Life Technologies and Expression Analysis (LTEA) Assay for CYP2E1 using HepaRG (AID 2283485). The procedure, abridged:
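Human liver line HepaRG, plated 48 h, then serum-free induction medium + chemical x 48 h; 8-pt CRC from 100 uM, half-log, 0.5% DMSO, n=2. Readout: CYP2E1 mRNA qRT-PCR vs ACTB/GAPDH/POLR2A; bidirectional fit vs DMSO.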

Read-out in test [6]: Cytochrome P450 (CYP1A2), CYP1A2 (gene 1544)
Briefly: LTEA_HepaRG_CYP1A2: Life Technologies and Expression Analysis (LTEA) Assay for Cytochrome P450 (CYP1A2) using HepaRG (AID 2283479). A digest of the protocol:
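HepaRG, 48 h exposure, top 100 uM, half-log 8-pt, 0.5% DMSO vehicle, duplicates. Readout: TaqMan qRT-PCR of CYP1A2 mRNA, housekeeping-normalized (ACTB/GAPDH/POLR2A). Gain/loss fit relative to DMSO baseline.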

Activity calls are given as the source filed them. The calls were made as follows: active = hit-call score of the fitted dose curve at least 0.9, where 1 is the maximum; inactive = score below 0.9.

Chain of Cytochrome P450 2C19 (Homo sapiens) (P33261 whole entry, looked up): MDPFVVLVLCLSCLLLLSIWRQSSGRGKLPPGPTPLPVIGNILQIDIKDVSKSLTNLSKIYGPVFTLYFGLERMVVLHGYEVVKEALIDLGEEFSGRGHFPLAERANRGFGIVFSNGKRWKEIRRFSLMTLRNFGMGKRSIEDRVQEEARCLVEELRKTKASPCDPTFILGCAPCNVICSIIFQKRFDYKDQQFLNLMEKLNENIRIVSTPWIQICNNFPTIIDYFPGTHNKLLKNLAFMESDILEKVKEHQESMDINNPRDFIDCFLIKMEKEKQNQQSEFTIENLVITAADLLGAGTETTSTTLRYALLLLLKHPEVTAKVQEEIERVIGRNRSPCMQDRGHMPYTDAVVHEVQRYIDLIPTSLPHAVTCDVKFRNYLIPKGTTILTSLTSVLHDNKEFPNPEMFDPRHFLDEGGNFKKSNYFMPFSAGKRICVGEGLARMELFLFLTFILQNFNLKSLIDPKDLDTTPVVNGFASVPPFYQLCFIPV
Chain of Caspase-3 (Homo sapiens) (P42574 whole entry, looked up): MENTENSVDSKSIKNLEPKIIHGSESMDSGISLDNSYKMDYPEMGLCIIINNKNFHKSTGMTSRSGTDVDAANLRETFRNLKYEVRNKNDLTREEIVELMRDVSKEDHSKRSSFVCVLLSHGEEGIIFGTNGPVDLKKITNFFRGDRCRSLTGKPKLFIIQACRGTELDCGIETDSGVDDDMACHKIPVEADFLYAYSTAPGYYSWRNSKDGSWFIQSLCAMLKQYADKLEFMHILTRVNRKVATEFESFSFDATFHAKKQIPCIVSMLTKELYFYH

For the molecule `O=C(Nc1ccc(Cl)cc1)Nc1ccc(Cl)c(Cl)c1`, the outcome in [1], in [2] and in test [3] was inactive. The AC50 was 13.3 µM (active) with Caspase-3 (Homo sapiens); 19.2 µM (active) in test [4]; 22.6 µM (active) in test [5]; 87.1 µM (active) in the test with CYP2C8 (gene 1558); 16.9 µM (active) with CYP2C9 (gene 1559); 15.8 µM (active) with CYP2E1 (gene 1571).

As for `Cc1cn([C@H]2C[C@H](N=[N+]=[N-])[C@@H](CO)O2)c(=O)[nH]c1=O`, the result (in test [1]; with Caspase-3 (Homo sapiens); in test [2]; in test [6]; in [3]; in [4]) was inactive. The molecule was classed as inactive (in [5]; with CYP2C8 (gene 1558); with CYP2C9 (gene 1559); with CYP2E1 (gene 1571)).

Consider `COc1cc(C(=O)NC2CCN(C)CC2)ccc1Nc1ncc2c(n1)N(C1CCCC1)CC(F)(F)C(=O)N2C`, for which the AC50 in test [1] was 4.65 µM (active); with Caspase-3 (Homo sapiens) it was 11.1 µM (active); in test [4] it was 0.151 µM (active); in [5] it was 4.65 µM (active); with CYP2C9 (gene 1559) it was 3.9 µM (active); with CYP2E1 (gene 1571) it was 22.9 µM (active). For the same molecule, the result (in test [2]; with CYP2C8 (gene 1558)) was inactive.

Regarding `Clc1cc(Cl)c2c(c1)N=C1CCCCCN1C2`, the molecule was called inactive (in test [1]; with Caspase-3 (Homo sapiens); in [2]; in test [5]; with CYP2C9 (gene 1559)). Also, the figures for the AC50 (in [4]; in the test with CYP2C8 (gene 1558); with CYP2E1 (gene 1571)) were 6.27 µM (active), 6.18 µM (active) and 32.1 µM (active), respectively.

For `CCCCOC(=O)CC(CC(=O)OCCCC)(OC(C)=O)C(=O)OCCCC`, the outcome (in [1]; in the test with Caspase-3 (Homo sapiens); in [2]; in [4]; in test [5]; in the test with CYP2C8 (gene 1558)) was inactive. For the same molecule, the call with CYP2C9 (gene 1559) and with CYP2E1 (gene 1571) was inactive.

As to `C[C@]12CC[C@@H]3c4ccc(O)cc4CC[C@H]3[C@@H]1CC[C@H]2O`, the call (in [1]; in the test with Caspase-3 (Homo sapiens); in test [2]; in test [6]; in the test with CYP2C9 (gene 1559)) was inactive. The AC50 in test [4] is 1.19 µM (active); in test [5] it was 3.77 µM (active); in the test with CYP2C8 (gene 1558), 1.46 µM (active); with CYP2E1 (gene 1571), 88.4 µM (active).

On to `CC(O)CC(C)(C)O` (centres undefined), for which the call (in test [1]; in the test with Caspase-3 (Homo sapiens); in test [2]; in test [6]; in test [3]; in [4]) was inactive. In addition, the outcome (in test [5]; in the test with CYP2C8 (gene 1558); with CYP2C9 (gene 1559); with CYP2E1 (gene 1571)) was inactive.

Regarding `CC[C@@H]1C[C@H](N(Cc2cc(C(F)(F)F)cc(C(F)(F)F)c2)C(C)=O)c2cc(C(F)(F)F)ccc2N1C(=O)OC(C)C`, the result (in test [1]; with Caspase-3 (Homo sapiens); in test [2]; in [3]; with CYP2C9 (gene 1559)) was inactive. Also, the AC50 in test [6] was 21.3 µM (active); in test [4], 0.735 µM (active); in test [5], 0.507 µM (active); with CYP2C8 (gene 1558), 0.814 µM (active); in the test with CYP2E1 (gene 1571), 3.17 µM (active).

With `CCCCOC(=O)c1ccc(O)cc1`, the outcome (in [1]; with Caspase-3 (Homo sapiens); in test [2]; in test [4]; in [5]; in the test with CYP2C8 (gene 1558)) was inactive. For the same molecule, the outcome with CYP2C9 (gene 1559) and with CYP2E1 (gene 1571) was inactive.

Regarding `COCC(C)OCC(C)OCC(C)O` (centres undefined), the result (in [1]; with Caspase-3 (Homo sapiens); in test [6]; in test [3]; in [5]; in the test with CYP2C8 (gene 1558)) was inactive. In the test with CYP2C9 (gene 1559), the outcome was inactive. Besides, the results for the AC50 (in test [4]; with CYP2E1 (gene 1571)) were 25.8 µM (active) and 50 µM (active), respectively.

Consider `O=CCCCC=O`, for which the molecule was classed as inactive (in test [1]; with Caspase-3 (Homo sapiens); in test [2]; in [4]; in [5]; in the test with CYP2C8 (gene 1558)). Further, the outcome with CYP2C9 (gene 1559) and with CYP2E1 (gene 1571) was inactive.

As to `CCN(CC)C(=O)c1cc(S(=O)(=O)Cc2ccccc2)c(N2CCC(c3ccccc3)CC2)cc1N(CC)CCN(C)C`, the result in test [1] and in test [2] was inactive. Moreover, the AC50 with Caspase-3 (Homo sapiens) is 30.6 µM (active); in test [6] it was 6.01 µM (active); in [4], 5.04 µM (active); in [5] it was 4.25 µM (active); with CYP2C8 (gene 1558) it was 4.92 µM (active); with CYP2C9 (gene 1559), 5.05 µM (active). Also, in the test with CYP2E1 (gene 1571), the AC50 is 26 µM (active).

`O=C1O[C@H]([C@@H](O)CO)C(O)=C1O`: the call (in test [1]; with Caspase-3 (Homo sapiens); in [2]; in [6]; in [4]; in [5]) was inactive. The call in the test with CYP2C8 (gene 1558), with CYP2C9 (gene 1559) and with CYP2E1 (gene 1571) was inactive.

`O=C(O)Cc1cc(I)c(Oc2ccc(O)c(I)c2)c(I)c1`: the molecule was classed as inactive (in test [1]; with Caspase-3 (Homo sapiens); in [2]; in the test with CYP2C8 (gene 1558)). Moreover, the half-maximal activity concentration (AC50) in [6] was 2.37 µM (active); in [4] it was 93.8 µM (active); in test [5] it was 93.1 µM (active); in the test with CYP2C9 (gene 1559) it was 79.5 µM (active); in the test with CYP2E1 (gene 1571), 70.6 µM (active).

With `c1ccc2n[nH]nc2c1`, the result (in test [1]; in the test with Caspase-3 (Homo sapiens); in test [2]; in test [6]; in [4]; in [5]) was inactive. The molecule was classed as inactive with CYP2C8 (gene 1558), with CYP2C9 (gene 1559) and in the test with CYP2E1 (gene 1571).

Take `CC/C(=C(/CC)c1ccc(O)cc1)c1ccc(O)cc1`: the molecule was classed as inactive (in test [1]; in test [2]; with CYP2C8 (gene 1558)). Also, the AC50 was 93 µM (active) with Caspase-3 (Homo sapiens), 82.4 µM (active) in [4] and 82.1 µM (active) with CYP2E1 (gene 1571).

Consider `CCCCCCCCCCCCO`, for which the outcome (in test [1]; with Caspase-3 (Homo sapiens); in test [2]; in [4]; in test [5]; with CYP2C8 (gene 1558)) was inactive. For the same molecule, the molecule was called inactive with CYP2C9 (gene 1559) and in the test with CYP2E1 (gene 1571).

In the case of `CC(C)(C)c1csc(-c2cc3cc(OCc4ccccc4CC(=O)O)ccc3o2)n1`, the AC50 in test [1] was 75.7 µM (active); in the test with Caspase-3 (Homo sapiens) it was 77.7 µM (active); in test [4], 23.3 µM (active); in test [5] it was 33.5 µM (active); with CYP2C8 (gene 1558) it was 25.5 µM (active); with CYP2C9 (gene 1559) it was 12.5 µM (active). Also, the AC50 with CYP2E1 (gene 1571) was 16.8 µM (active). The molecule was called inactive in test [2] and in test [3].

On to `O=C1CCC(C2CCCCC2)CC1`, for which the molecule was called inactive (in [1]; with Caspase-3 (Homo sapiens); in test [2]; in test [4]; in test [5]; with CYP2C8 (gene 1558)). The call with CYP2C9 (gene 1559) and in the test with CYP2E1 (gene 1571) was inactive. Further, the AC50 in [6] is 72.5 µM (active).

As for `O=C1c2ccccc2C(=O)N1CCc1noc(-c2ccc(CN3CCCCCC3)s2)n1`, the outcome (in test [1]; in the test with Caspase-3 (Homo sapiens); in [2]; in test [3]; in test [5]; with CYP2C8 (gene 1558)) was inactive. For the same molecule, the molecule was classed as inactive with CYP2C9 (gene 1559) and with CYP2E1 (gene 1571). The AC50 in test [4] was 27.9 µM (active).
